Data published in ChEMBL document CHEMBL4513146, “CO-ADD screening of Karazin Kharkiv National University (Ukraine) compounds”.
Measured potencies and affinities stand elsewhere.

Test system: Escherichia coli
Details: Concentration 32 ug.mL-1;; ASSAY_TEST Inhibition of Bacterial Growth; detection method Absorption (OD600); MEDIA CAMHB; plate type 384well; NBS; CORNING #3640; time 18 hr

| SMILES | Inhibition [%] |
| --- | --- |
| O=C(Cn1nc2c3cc(-c4ccc(Cl)cc4)nn3ccn2c1=O)Nc1ccc(F)cc1 | 4.85 |
| O=c1c2nn(Cc3cccc(Cl)c3)c(=O)n2ccn1-c1ccccc1 | -5.32 |
| COc1ccc(C(=O)CSc2nnc3c(=O)n(-c4cccc(OC)c4)ccn23)cc1 | -2.33 |
| CCOc1ccccc1NC(=O)Cn1nc2c(SC3CCCCC3)nccn2c1=O | -8.56 |
| COc1cccc(Sc2nc3ccccc3n3c(=O)n(CC(=O)Nc4ccc(C)cc4)nc23)c1 | -1.95 |
| Cc1cc2nn(CC(=O)Nc3cccc(C)c3C)c(=O)n2c(Nc2ccc(C)c(F)c2)n1 | -3.18 |
| Cc1ccccc1Oc1nc2ccccc2n2c(=O)n(CC(=O)Nc3cccc(C(F)(F)F)c3)nc12 | 2.27 |
| O=c1c2nn(Cc3ccccc3F)c(=O)n2ccn1-c1ccccc1 | -4.13 |
| Cc1ccc(Oc2nccn3c(=O)n(CC(=O)Nc4ccc(Cl)cc4F)nc23)cc1 | -5.2 |
| CC(C)Cn1c(=O)c2ccc(C(=O)NC3CCCC3)cc2n2c(=O)n(CC(=O)NC3CCCCC3)nc12 | -0.58 |
| COc1cccc(-n2ccn3c(SCC(=O)NCc4ccco4)nnc3c2=O)c1 | -1.73 |
| Cc1cccc(NC(=O)Cn2nc3ccc(SC(C)(C)C)nn3c2=O)c1 | -1.06 |
| Cc1cccc(Oc2nccn3c(=O)n(CC(=O)Nc4ccccc4C(F)(F)F)nc23)c1C | 3.1 |
| Cc1cc(NC(=O)Cn2nc3ccc(SC(C)(C)C)nn3c2=O)ccc1Br | -5.34 |
| CCOc1ccc(NC(=O)Cn2nc3c(SCc4ccc(Cl)cc4)nccn3c2=O)cc1 | -9.96 |
| O=C(CSc1nnc2c(=O)n(-c3cccc(F)c3)ccn12)c1ccc(F)cc1 | 1.51 |
| COc1ccc(N(Cc2cc(F)cc(F)c2)S(=O)(=O)c2ccc3nnc(C)n3c2)cc1 | -2.53 |
| COc1ccc(Cl)cc1NC(=O)CSc1nnc2c(=O)n(-c3ccccc3)ccn12 | -0.85 |
| Cc1cccc(N(C)C(=O)Cn2nc3cc(C)nc(Nc4ccc(F)c(C)c4)n3c2=O)c1 | -7.99 |
| CC(C)c1nnc2c(=O)n(CC(=O)Nc3cccc(C#N)c3)c3ccccc3n12 | 2.48 |
| Cc1ccc(Cn2c(=O)c3ccc(C(=O)NC4CCCC4)cc3n3c(=O)n(CC#N)nc23)cc1 | 1.56 |
| O=C(CCc1nnc2c(N3CCCCC3)nc3ccccc3n12)NCc1ccc(F)cc1 | -4.75 |
| Cc1cccc(NC(=O)Cn2nc3ccc(-c4ccccc4)nn3c2=O)c1 | -5.19 |
| Cc1cc(C)cc(Nc2nc(C)cc3nn(CC(=O)Nc4cccc(Cl)c4)c(=O)n23)c1 | -7.17 |
| O=C(Cn1nc2c(SCc3ccccc3)nccn2c1=O)NC1CCCCC1 | -4.24 |
